# Test results: PubChem BioAssay (NCI)
# Compounds without any hit were thinned out: in the full panel of roughly 83,000, 20% have a hit.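 Negative percent growth values reflect cell death: -40 means 40% of the cells present at the start died, and -100 means all died.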 Unmarked numbers belong to inactive results. Calls of active or inactive are those of the source. Rule for the calls: active = growth percent below 10; inactive = the rest.
# Key:
# Assay in all cases: NCI-60 one-dose screen, 48 h (100 = growth as untreated, 0 = no growth, -100 = all killed)
# Conditions in all cases: 10 µM unless noted
# [1] = system: SK-MEL-2 melanoma
# [2] = system: EKVX NSCLC
# [3] = system: SN12C renal
# [4] = system: UO-31 renal
# [5] = system: TK-10 renal
# [6] = system: ACHN renal
# [7] = system: CAKI-1 renal
# [8] = system: A498 renal
# [9] = system: CCRF-CEM leukemia
# [10] = system: MOLT-4 leukemia
Structure (SMILES),growth [1],growth [2],growth [3],growth [4],growth [5] [%],growth [6],growth [7],growth [8],growth [9],growth [10]
CCCCC[C@H](O)C/C=C1/C(=O)C=C[C@@H]1C/C=C\CCCC(=O)OC,89.2%,103%,11.5%,81.5%,82.3,75.9%,60.5%,97.5%,2.62% (active),20.2%
C[C@H](C(=O)Nc1ccc(S(N)(=O)=O)cc1)S(=O)(=O)c1ccccc1,102%,98.3%,101%,85.8%,95.4,98.9%,95.2%,106%,105%,105%
O=C(CSc1nccc(Nc2ccc(S(=O)(=O)Nc3nccs3)cc2)n1)c1ccc(C(F)(F)F)cc1,102%,94.4%,102%,69.2%,112,100%,90.1%,109%,108%,112%
Nc1cc2c(cc1Br)-c1cc(Cl)ccc1C2=O,100%,86.5%,102%,67.1%,115,100%,78.5%,102%,98.2%,88.2%
COc1cc(C(=O)c2cnc(-c3cccc4[nH]ccc34)[nH]2)cc(OC)c1OC,39.9%,42.4%,31.1%,26.7%,63.4,30.2%,16.7%,-15.9% (active),10.3%,14.2%
COc1ccc(C2NC(=O)C(C#N)c3c2sc2c(F)cccc32)c(OC)c1 (stereo not given),65.1%,79.8%,73.8%,34%,90.1,37.5%,21.4%,25.2%,71.9%,71.4%
Cc1cc(O)c(C2=NN(c3ccc(S(N)(=O)=O)cc3)C(c3ccccc3O)C2)cc1Cl (stereo not given),17.4%,-2.37% (active),15.1%,9.61% (active),41.5,7.54% (active),-13.6% (active),20.6%,12.9%,-57.4% (active)
CC1(C)C2CC1C1(/C=N/NC(N)=S)C(C2)C(C#N)(C#N)C1(C#N)C#N (stereo not given),90.3%,93.8%,87.6%,51.4%,116,44.8%,104%,94.3%,16%,11.3%
O=c1n(Cc2ccc3ccccc3c2)ccn1Cc1ccc2ccccc2c1,83%,96.6%,91.2%,86.5%,82.7,74.3%,90%,105%,117%,91.8%
Cc1cccc2c3c(sc12)C(c1ccc(Cl)cc1)C(C#N)=C(/N=C/c1ccc(Cl)cc1)O3 (stereo not given),43%,46.5%,27.3%,37.9%,74.8,25.9%,5.67% (active),-4.07% (active),5.88% (active),14.2%
COc1cccc(-c2nc(-c3ccc(NC(=O)c4ccccc4)cc3)[nH]c2-c2ccnc(Br)c2)c1,29.4%,24.4%,53.8%,3.81% (active),59.5,24.8%,20.4%,-28.3% (active),21.4%,15.1%
Cc1ccc(C(=O)N/N=C/c2cccc(Oc3ccccc3)c2)cn1,44.5%,77.4%,68.6%,13.9%,83.3,85.9%,22.9%,57.6%,82.3%,40%
O=C(CCCCCCSc1nc(-c2ccccc2)cc(-c2ccccc2)n1)NO,74%,57.1%,70.1%,22.3%,27.2,23%,13.7%,50%,2.47% (active),5.23% (active)
COc1cc(-c2nc3sccn3c2-c2ccnc(NCCCNS(=O)(=O)c3ccc(F)cc3)n2)ccc1F,69.6%,83.6%,62.1%,48.6%,118,60.7%,61.1%,96.7%,24.7%,47.7%
O=[N+]([O-])c1ccccc1NCSc1ccc(Cl)cc1,114%,104%,72%,68.3%,101,104%,95.3%,86%,25%,49.7%
S=C(c1cccs1)N1CCN(c2cccc(Cl)c2)CC1,99%,115%,101%,88.8%,101,100%,92.4%,96.7%,87.9%,92.5%
O=C1CCC(C(=O)NCCNCCNC(=O)C2CCC(=O)N2)N1 (stereo not given),99.8%,100%,96.9%,96.5%,100,112%,98.8%,89.9%,88.7%,97.2%
CCN1C(=O)N(CC)C2Nn3c(s/c(=C4\C(=O)N(CC(C)C)c5ccccc54)c3=O)=NC21 (stereo not given),66.4%,63.8%,48.9%,49.8%,13.1,52.5%,34.1%,-6.38% (active),42.6%,48.7%
CCc1ccc(Oc2c(-c3ccc(OCc4ccc(Cl)cc4)cc3O)n[nH]c2C(F)(F)F)cc1,11.4%,15.7%,15.3%,-10.4% (active),16.1,5.7% (active),29.6%,11.2%,11.7%,-3.23% (active)
CCc1cccc2c1S/C(=C/c1ccc(Cl)cc1)C2=O,105%,95%,90.5%,70.7%,170,91.3%,87.3%,113%,98%,88.8%
N#Cc1c(Nc2cccc(Cl)c2)sc(C(=O)c2cc3cc(Cl)ccc3o2)c1N,71.4%,158%,81.3%,81%,127,112%,151%,128%,52.8%,66.6%
CCCCn1c(-c2ccc(-c3nc(-c4ccc(Cl)cc4)no3)cc2)nc(-c2ccccc2)c1-c1ccccc1,103%,-93.7% (active),83.2%,-5.33% (active),126,60.3%,82.4%,89.1%,69.7%,65.6%
CCCCCCNC(=O)Oc1ccc(/C(=C(\C)c2ccc(Cl)cc2)c2ccc(OCCN(CC)CC)cc2)cc1,95.6%,73.6%,76.2%,41.8%,85,85.6%,89.9%,93.7%,54.6%,35.3%
O=c1c2cc(F)ccc2sc2c(NCCO)nc3ccccc3c12,102%,83.3%,98.4%,77.8%,114,103%,90.8%,80.6%,105%,104%
O=C(O)CCC/C=C\C[C@H]1C=CC(=O)/C1=C/C[C@@H](O)CCc1cccc(C(F)(F)F)c1,-6.24% (active),37.9%,-24.7% (active),-88.4% (active),11.1,-70.3% (active),12.6%,-12% (active),4.1% (active),-8.07% (active)
